# Source: the supplement of paper PMC6555819
# System: PPARg homodimer (NR concentration 180 nM)
# Assay: PBM binding z-score (relative to random genomic background probes); higher = stronger binding; sequences stand for … in GC…GCGATTGACAGCGTAGAATGAAGG
# How it was run: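 Binding z-scores take random background probes as their reference. They come from custom Agilent 4×180K protein-binding microarrays incubated 1 h with ligand-free nuclear receptor dimers, with antibodies against each partner (one per run) detecting binding. Scanned fluorescence was regression-normalized.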
row,Sequence,PBM binding z-score
1,CTATGTAGGGTAAGGGGGTCATTCAGTTTGAAAG,4.11
2,TCGAGAAGGTTACGGGGGCATTCAGGGATGAAGA,1.82
3,TCGAGTAGGTTACGGGGGTATTCAGGGATGAAGA,1.51
4,CCGAGTAGGTTACGAGGGGGCATTTAGTGCGAAT,1.41
5,TCGAGTAGGTTACAGGGGCATTCAGGGATGAAGA,0.898
6,CCGAGTAGGTTACGACGGGGCATTCAGTGCGAAT,0.811
7,CCGAGTAGGTTACGAGGGGGCATGCAGTGCGAAT,2.26
8,CTATGCAGGTTAAGGGGGTCATTCAGTTTGAAAG,2.68
9,TCGAGTAGGGTACGGGGGCATTCAGGGATGAAGA,1.54
10,CCGAGTAGGTTACGAGCGGGCATTCAGTGCGAAT,0.117
11,CCGAGTAGGTTACGAGGGGGCCTTCAGTGCGAAT,1.59
12,TCGAGTAGGTTAGGGGGGCATTCAGGGATGAAGA,2.84
13,CTATGTAGGTTAAGGGGTTCATTCAGTTTGAAAG,1.79
14,CTATGTAGGTTAAGGGGGTCAATCAGTTTGAAAG,2.63
15,CCGAGTAGGTTACGAGGGGGCATTCACTGCGAAT,1.02
16,TCGAGTAGGTTACGGGGGCATTCCGGGATGAAGA,1.57
17,CTATGTAGTTTAAGGGGGTCATTCAGTTTGAAAG,4.75
18,CCGAGTAGGTTACGAGGGGGCAATCAGTGCGAAT,2.06
19,CTAGGTAGGTTAAGGGGGTCATTCAGTTTGAAAG,2.95
20,CTATGTATGTTAAGGGGGTCATTCAGTTTGAAAG,5.05
21,CCGAGTAGATTACGAGGGGGCATTCAGTGCGAAT,0.638
22,CCGAGTAGGTTACGAGGGGGCACTCAGTGCGAAT,1.46
